Assay [1] can be described thus: qHTS profiling for inhibitors of Plasmodium falciparum (3D7) proliferation (AID 743322).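 Also: infected erythrocytes exposed to compound for 72 h before lysis; 100% = DMSO vehicle wells and 0% = 0.29 µM artemisinin.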 The conditions noted are these: P. falciparum 3D7 proliferation; at 28.7 µM (top of the series). In outline:
(§1)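 Erythrocytes infected with P. falciparum (0.3% parasitemia, 2.5% hematocrit) incubated with compounds 72 h at 37 C, 5% CO2. Lysis with saponin/Triton buffer containing SYBR Green I, overnight at room temperature in the dark; DNA fluorescence (485/535 nm) normalised to 0.29 uM artemisinin and DMSO.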

Assay [2] can be described thus: qHTS profiling for inhibitors of Plasmodium falciparum (DD2) proliferation (AID 743323). The conditions noted are these: lower = more inhibition; at 28.7 µM (top of the series). Put shortly: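 SYBR Green fluorescence (ex 485, em 535 nm) of lysed cultures gives parasite DNA content; wells normalized to artemisinin (0.29 uM) and DMSO controls. Infected red cells: 0.3% parasitemia, 2.5% hematocrit, 72 h, 37 C.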
In general terms: In qHTS, concentration-response curves come from the screen itself.

Assay [3] in a line: qHTS profiling for inhibitors of Plasmodium falciparum (HB3) proliferation (AID 743324).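 Also: 100% = DMSO vehicle wells and 0% = artemisinin-treated control wells.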 The conditions noted are these: Plasmodium falciparum HB3 blood-stage proliferation; at 28.7 µM (top of the series). In outline: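 P. falciparum HB3 grown in erythrocytes (0.3% parasitemia, 2.5% hematocrit final) with compound for 72 h at 37 C, 5% CO2. Parasite DNA detected by SYBR Green after saponin/triton lysis overnight; normalized to 0.29 uM artemisinin and DMSO.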

Assay [4] is described as follows: qHTS profiling of the MIPE4 collection as inhibitors of Plasmodium falciparum (3D7) proliferation (AID 743344).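 Also: scaled between DMSO vehicle wells and 0.29 µM artemisinin as full inhibition.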 The conditions noted are these: P. falciparum 3D7 in erythrocytes, SYBR Green DNA fluorescence, 72 h; at 28.5 µM (top of the series) unless noted. In outline:
as §1

A short description of assay [5]: qHTS profiling of the MIPE4 collection as inhibitors of Plasmodium falciparum (DD2) proliferation (AID 743345). The conditions noted are these: P. falciparum Dd2 in erythrocytes, SYBR Green DNA, 72 h; at 28.5 µM (top of the series) unless noted. Put shortly:
as §1

Assay [6] is described as follows: qHTS profiling of the MIPE4 collection as inhibitors of Plasmodium falciparum (DD2) proliferation (Rep 2) (AID 743346). The note with it: P. falciparum Dd2 in erythrocytes, SYBR Green DNA, 72 h; at 28.5 µM (top of the series) unless noted. Put shortly:
as §1

The nature of assay [7]: High-throughput drug toxicity screening in the BPDCN cell line Cal-1 (AID 1224825). The note with it: Cal-1 BPDCN cell viability, qHTS; at 45.8 µM (top of the series) unless noted. In outline:
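Cal-1 cells, 500 per well in phenol-red-free RPMI with 10% FBS, exposed to compounds for 48 hours at 37C, 5% CO2. Viability read by CellTiter-Glo luminescence; percent activity normalized to DMSO (100%) and 9.2 uM bortezomib final (0%).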

Assay [8] can be described thus: qHTS profiling of the MIPE4 collection as inhibitors of Plasmodium falciparum (HB3) proliferation (AID 743347).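 Also: plate controls were DMSO vehicle wells for no effect and artemisinin wells for full effect.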 The note with it: P. falciparum HB3 in erythrocytes, SYBR Green DNA, 72 h; at 28.5 µM (top of the series) unless noted. Put shortly:
as §1

Assay [9] can be described thus: High-throughput drug toxicity screening in the BPDCN cell line Gen2.2 (AID 1224824).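 Also: cells exposed to compounds for 48 h before reading.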 The conditions noted are these: Gen2.2 BPDCN cells; at 45.8 µM (top of the series) unless noted. In outline: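 Gen2.2, 500 cells/well, phenol red-free RPMI/10% FBS/Pen-Strep; 48 h cpd, 37 °C/5% CO2; CTG lum, 15 min RT. Norm: DMSO = 100%, bortezomib 9.2 uM final = 0%.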

Results on 15 molecules are retold here after PubChem BioAssay (NCATS).

On to `CCN1CCN(Cc2ccc(-c3cc4c(N[C@H](C)c5ccccc5)ncnc4[nH]3)cc2)CC1`, for which the remaining parasite growth % (stronger effect = lower value) in assay [1] is -0.0025%. This molecule returned an activity, percent of control in [2] of 1.84%. In assay [3], the remaining proliferation (% of control), lower = more inhibition is 0.0196%. The same molecule returned a parasite growth, % of DMSO control in assay [4] of 5.16%. In assay [5], the parasite growth remaining, % of DMSO control (lower = more inhibition) came out at 8.31%. In assay [6], the parasite growth, % of control (lower = inhibition) stood at 7.53%. Besides, the viability (% of control) in assay [7] came out at 6.05%.
With `Clc1cccc(-n2nnnc2NCc2ccccc2Oc2ccccn2)c1Cl`, the viability (% of control) in assay [7] worked out at 100%.
On to `CC1(C)CC(=O)c2c(C(F)(F)F)nn(-c3ccc(C(N)=O)c(NC4CCC(OC(=O)CN)CC4)c3)c2C1` (configuration not stated), for which, in assay [4], the parasite growth, % of DMSO control amounted to 7.32%. In addition, in assay [6], the parasite growth, % of control (lower = inhibition) came to 11.6%. The molecule also displayed a growth, % of control in [8] of 4.41%. The cell viability, % of control (lower = more cytotoxic) in assay [9] worked out at 1.95%. In addition, the viability (% of control) in [7] came to 13.9%.
`CN1c2cc(O)c(N=NC(N)=O)cc2CC1S(=O)(=O)O` (configuration not stated): the viability (% of control) in [7] came to 126%.
`CCCCCCCCCC(=O)N[C@@H](Cc1c[nH]c2ccccc12)C(=O)N[C@H](CC(N)=O)C(=O)N[C@@H](CC(=O)O)C(=O)N[C@@H]1C(=O)NCC(=O)N[C@@H](CCCN)C(=O)N[C@@H](CC(=O)O)C(=O)N[C@H](C)C(=O)N[C@@H](CC(=O)O)C(=O)NCC(=O)N[C@H](CO)C(=O)N[C@@H]([C@@H](C)CC(=O)O)C(=O)N[C@@H](CC(=O)c2ccccc2N)C(=O)O[C@@H]1C`: in assay [6], the parasite growth, % of control (lower = inhibition) is 108%. The molecule further gave a growth, % of control in [8] of 299%. In [9], the cell viability, % of control (lower = more cytotoxic) turned out to be 128%. Further, the viability (% of control) in assay [7] came to 108%.
As to `CN1CCN(Cc2ccc(NC(=O)Nc3ccc(Oc4cc(NC(=O)C5CC5)ncn4)cc3)cc2C(F)(F)F)CC1`, the parasite growth, % of control (lower = inhibition) in assay [6] was found to be 14.2%. In assay [8], the growth, % of control stood at 7.58%. Further, the cell viability, % of control (lower = more cytotoxic) in [9] is 0.71%. For the same molecule, the viability (% of control) in assay [7] stood at 0.746%.
Regarding `COc1cc(-c2nn(C3CCC(N4CCN(C(C)=O)CC4)CC3)c3ncnc(N)c23)ccc1NC(=O)c1cc2ccccc2n1C` (configuration not stated), the parasite growth, % of DMSO control in assay [4] came out at 5.39%. In addition, in assay [6], the parasite growth, % of control (lower = inhibition) is 20.7%. In [8], the growth, % of control came out at 7.32%. In addition, the cell viability, % of control (lower = more cytotoxic) in assay [9] came to 34.5%. Moreover, in [7], the viability (% of control) was 9.55%.
Take `COc1ccc(C(=O)CC2(O)C(=O)Nc3c(Cl)ccc(Cl)c32)cc1` (configuration not stated): in assay [6], the parasite growth, % of control (lower = inhibition) amounted to 75.9%. Further, the growth, % of control in [8] came to 62.1%. Further, the cell viability, % of control (lower = more cytotoxic) in assay [9] came out at 26.7%. Also, the viability (% of control) in assay [7] was 11.2%.
Regarding `Nc1ccc(S(=O)(=O)Nc2ncccn2)cc1`, in assay [5], the parasite growth remaining, % of DMSO control (lower = more inhibition) came out at 105%. Also, the parasite growth, % of control (lower = inhibition) in assay [6] stood at 69.1%. Moreover, in [8], the growth, % of control was determined as 63.8%. In assay [9], the cell viability, % of control (lower = more cytotoxic) came out at 115%. Further, the viability (% of control) in assay [7] amounted to 103%.
As for `CCCn1c(=O)c2[nH]c(-c3cnn(Cc4cccc(C(F)(F)F)c4)c3)nc2n(CC)c1=O`, in assay [4], the parasite growth, % of DMSO control amounted to 62.2%. Also, the parasite growth, % of control (lower = inhibition) in [6] is 43.2%. Besides, in [8], the growth, % of control came out at 51.8%. Also, the cell viability, % of control (lower = more cytotoxic) in [9] worked out at 49.4%. Moreover, the viability (% of control) in assay [7] was 107%.
For `Cc1ccc(NC(=O)C2(c3ccc4c(c3)OC(F)(F)O4)CC2)nc1-c1cccc(C(=O)O)c1` the same measures were 7.25%, 7.61%, 5.22%, 8.23% and 6.82%.
For the molecule `O=C(Nc1cc(C(F)(F)F)cc(C(F)(F)F)c1)c1cc(Cl)ccc1O`, the remaining parasite growth % (stronger effect = lower value) in assay [1] is -1.15%. Besides, the activity, percent of control in [2] came out at 0.0029%. Besides, the remaining proliferation (% of control), lower = more inhibition in [3] was -0.617%. For the same molecule, the parasite growth remaining, % of DMSO control (lower = more inhibition) in assay [5] was found to be 6.62%. Moreover, the parasite growth, % of control (lower = inhibition) in [6] was 14.1%. For the same molecule, the growth, % of control in assay [8] was determined as 5.57%. Besides, the viability (% of control) in [7] came to 2.38%.
`CC1(C)CCC(c2ccc(Cl)cc2)=C(CN2CCN(c3ccc(C(=O)NS(=O)(=O)c4ccc(N[C@H](CCN5CCOCC5)CSc5ccccc5)c(S(=O)(=O)C(F)(F)F)c4)cc3)CC2)C1`: in assay [1], the remaining parasite growth % (stronger effect = lower value) turned out to be 0.209%. This molecule also had an activity, percent of control in [2] of 2.76%. Also, the remaining proliferation (% of control), lower = more inhibition in [3] was -0.0239%. The parasite growth, % of DMSO control in [4] amounted to 17.1%. Besides, the parasite growth remaining, % of DMSO control (lower = more inhibition) in assay [5] turned out to be 8.31%. In [6], the parasite growth, % of control (lower = inhibition) is 16.8%. Moreover, the growth, % of control in [8] is 9.9%. Also, the viability (% of control) in assay [7] was 16.1%.
In the case of `Cc1ccc(C(=O)Nc2cccc(C(F)(F)F)c2)cc1-c1ccc2nc(NCCN3CCOCC3)ncc2c1`, the remaining parasite growth % (stronger effect = lower value) in assay [1] is -2.64%. Also, the activity, percent of control in assay [2] was found to be 0.812%. Besides, the parasite growth remaining, % of DMSO control (lower = more inhibition) in assay [5] came to 7.55%. In addition, the parasite growth, % of control (lower = inhibition) in assay [6] worked out at 22.9%. This molecule showed a growth, % of control in assay [8] of 8.15%. Moreover, the viability (% of control) in [7] worked out at 5.9%.
In [4], `Cc1c(Cn2c(C)nc3c(C(=O)O)cc(N4CCOCC4)cc32)cccc1C(F)(F)F` gave a parasite growth, % of DMSO control of 72.5%. For the same molecule, in assay [5], the parasite growth remaining, % of DMSO control (lower = more inhibition) worked out at 93.9%. The parasite growth, % of control (lower = inhibition) in [6] amounted to 104%. The growth, % of control in assay [8] stood at 124%. The viability (% of control) in assay [7] turned out to be 70.7%.
